Screens as filed in PubChem BioAssay.
Rows were chosen to be rich in hits. Some 19% of all compounds tested hit in one or more screens of this group.
Giardia kill: Giardia lamblia killing. Giardia lamblia trophozoite viability. AID 540267. activity change, % at 7.66 µM, hits read low. 0.15% of 340,000 active; in the data active = activity change below about -80%; inconclusive = between about -30% and that limit;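 note: parasites exposed to compound for two days anaerobically before the ATP read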
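Luminescent ATP signal served as the viability read-out, measured 15-30 min after adding ATP detection reagent to trophozoites that had been incubated with compounds for 48 hrs at 37 deg C anaerobically at 100 cells/well.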
DT40 TDP1 no CPT: qHTS for Inhibitors of human tyrosyl-DNA phosphodiesterase 1 (TDP1): qHTS in cells in absence of CPT; DT40 Tdp1-/- hTDP1 cells, no CPT, ATP luminescence, 48 h; Potency, µM (titrated, usually from 46.2 µM), for the others: top-dose activity change, negative = growth inhibition, most hits filed as inhibitors; 15% of 420,000 active; note: potency is the fitted concentration of half-maximal effect; nearly all actives have a fitted effect of over 55% in size
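Luminescent ATP content (CellTiter-Glo) served as the growth readout. Knockout chicken DT40 cells expressing human TDP1 were exposed to compounds without camptothecin for a minimum 48 hr at 37 °C.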
ELG1 repair inh: inhibitors of ELG1-dependent DNA repair in HEK293T cells. HEK293T ELG1-luciferase reporter, luminescence, 16 h; DNA damage induced by 5-fluorouridine. Potency, µM (doses to about 46.1 µM), inactives show at the highest dose activity change, negative = inhibition, hits mostly inhibitors. 2.3% of 330,000 active; note: potency is the fitted concentration of half-maximal effect; nearly all actives have a fitted effect of over 55% in size
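5-Fluorouridine DNA damage + compound/DMSO, 2,000 cells/well, 16 h, 37 °C/5% CO2. ONE-Glo, 30 min RT, luminescence. Readout = decrease in reporter signal.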
DT40 TDP1 CPT: growth inhibition of DT40 Tdp1-/-;hTDP1 cells with camptothecin (screen for TDP1 inhibitors); chicken DT40 Tdp1-/-;hTDP1 cells + 20 nM CPT, ATP luminescence, 48 h; Potency, µM (series often up to 46.2 µM), inactives show at the top dose activity change, negative = growth inhibition, actives largely listed as inhibitors; 12% of 420,000 active; AID 686979; note: potency is the fitted concentration of half-maximal effect; nearly all actives have a fitted effect of over 55% in size
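Chicken DT40 Tdp1-/- cells complemented with human TDP1, 400 cells/well, exposed to compounds plus 20 nM camptothecin for at least 48 h at 37 C; viability read as ATP content by CellTiter-Glo luminescence.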
TDP1 inh: blocks human tyrosyl-DNA phosphodiesterase 1; recombinant TDP1, AlphaScreen DNA substrate cleavage; 0.28% of 350,000 active; Potency, µM (series often up to 130 µM), inactives show at the highest dose activity change, negative = inhibition, actives largely listed as inhibitors; Q9NUW8; note: potency is the fitted concentration of half-maximal effect; nearly all actives have a fitted effect of over 40% in size
Target sequence (Q9NUW8 whole entry, looked up): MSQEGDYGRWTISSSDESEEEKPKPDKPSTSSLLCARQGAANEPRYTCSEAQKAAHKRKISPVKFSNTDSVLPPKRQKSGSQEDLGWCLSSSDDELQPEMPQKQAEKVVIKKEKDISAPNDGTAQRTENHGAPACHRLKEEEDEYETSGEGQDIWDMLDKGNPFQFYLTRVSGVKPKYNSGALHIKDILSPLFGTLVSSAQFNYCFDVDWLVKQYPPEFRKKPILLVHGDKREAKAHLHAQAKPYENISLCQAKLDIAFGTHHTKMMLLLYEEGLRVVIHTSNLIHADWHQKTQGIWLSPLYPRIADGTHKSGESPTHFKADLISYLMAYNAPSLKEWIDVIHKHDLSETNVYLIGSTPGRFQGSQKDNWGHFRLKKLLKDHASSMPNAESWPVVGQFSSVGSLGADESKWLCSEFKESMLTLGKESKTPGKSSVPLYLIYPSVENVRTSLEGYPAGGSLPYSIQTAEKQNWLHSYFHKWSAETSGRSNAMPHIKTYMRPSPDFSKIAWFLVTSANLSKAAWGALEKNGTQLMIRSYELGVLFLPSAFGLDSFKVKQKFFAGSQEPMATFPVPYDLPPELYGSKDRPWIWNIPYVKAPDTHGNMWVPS
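AlphaScreen read-out: signal falls as enzyme removes the 3' tyrosine-FITC from a 5'-biotinylated DNA oligo (15 nM, 5 min, RT). Enzyme was E. coli-made recombinant Tdp1 at 1 nM, exposed to compound for 15 min beforehand; beads 10 ug/ml, 10 min.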
IL1B secr inh: inhibitors of inflammasome signaling (IL-1 beta secretion); activity change, % at 57.5 µM; THP-1 LPS/ATP IL-1B secretion, AlphaLISA, 16 h; hits give low values; 4.7% of 360,000 active; AID 743279; in the data active = activity change below about -50%; inconclusive = mostly about -30% to -49%
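THP-1 cells pretreated 1 hr with compounds (up to 57.5 uM final), then stimulated with LPS (250 ng/mL final) plus ATP (1.25 mM final); secreted IL-1B measured by AlphaLISA after 16 hr, decreased signal indicating inhibition.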
The depositor's hits bear a star; [ ] = another dose, or the depositor's remark. Unless noted, calls come from the whole dose curve; as a rule, active = well fitted curve in the direction sought with a large enough effect; inconclusive = small, poorly fitted or top-dose-only effect, or another doubt; inactive = no such curve, though single readings can be large; an effect the other way counts as inactive or inconclusive. % is set by controls: 0 for no effect and ±100 for the full control effect.

Screening CN(CC1CCOCC1)C(=O)CC1C(=O)NCCN1Cc1cccc(C(F)(F)F)c1 (stereo not given) returned Giardia kill 22, DT40 TDP1 no CPT 17%, ELG1 repair inh 1%, DT40 TDP1 CPT -2% and IL1B secr inh 9.
Screening COc1ccc(NC(=O)CN(C)C(=O)CN2C(=O)NC3(CCCC3)C2=O)cc1 returned Giardia kill -8, DT40 TDP1 no CPT inconclusive, ELG1 repair inh 6%, DT40 TDP1 CPT -19%, TDP1 inh 0% and IL1B secr inh 0.
Screening COc1cc(C(=O)Nc2c(C(=O)O)[nH]c3ccc(Br)cc23)cc(OC)c1OC returned Giardia kill 36, DT40 TDP1 no CPT -14%, ELG1 repair inh 13%, DT40 TDP1 CPT -4% and IL1B secr inh 20.
Screening COc1ccc2nc3c(cc2c1)Cc1ccccc1-3 returned TDP1 inh 9%.
Screening CC(C)(C)OC(=O)n1cc(CCO)c2ccccc21 returned Giardia kill 3, DT40 TDP1 no CPT -20%, ELG1 repair inh inconclusive, DT40 TDP1 CPT -19%, TDP1 inh -2% and IL1B secr inh 32.
For O=C(c1cc(-c2cccs2)nc2ccccc12)N1CCN(S(=O)(=O)c2cccc(F)c2)CC1 the results were Giardia kill -4, DT40 TDP1 no CPT inconclusive, ELG1 repair inh inconclusive, DT40 TDP1 CPT -10%, TDP1 inh 0% and IL1B secr inh 1.
C(=N\Nc1nccc(-c2cccnc2)n1)/c1ccccc1 was read as Giardia kill 32, DT40 TDP1 no CPT inconclusive, ELG1 repair inh inconclusive, DT40 TDP1 CPT 0.033µM*, TDP1 inh -2% and IL1B secr inh -54*.
`CNc1snc(C)c1C(=O)OCC(=O)N(C)Cc1ccccc1` gave Giardia kill 43, DT40 TDP1 no CPT 18µM*, ELG1 repair inh -8%, DT40 TDP1 CPT 15µM*, TDP1 inh 1% and IL1B secr inh 30.
`Cc1ccc(NC(=O)CN2CCN(S(=O)(=O)c3ccc(C(C)C)cc3)CC2)cc1F` gave DT40 TDP1 no CPT inconclusive, DT40 TDP1 CPT 21µM* and TDP1 inh 3%.
Cc1coc2cc3oc(=O)c(CCC(=O)NC4CC4)c(C)c3cc12 was read as Giardia kill -3, DT40 TDP1 no CPT 13µM*, ELG1 repair inh 16%, DT40 TDP1 CPT 16µM* and IL1B secr inh -14.
For COc1ccc(N2CCN(C(=O)CSc3nnc4c(C)cc5ccccc5n34)CC2)cc1 the results were Giardia kill -1, DT40 TDP1 no CPT 13µM*, ELG1 repair inh 23µM*, DT40 TDP1 CPT 16µM*, TDP1 inh 2% and IL1B secr inh 16.
`CCOc1ccc(CCNC(=O)c2ccc(C)c(-n3c(C)nc4cccnc43)c2)cc1OCC` gave DT40 TDP1 no CPT inconclusive, DT40 TDP1 CPT inconclusive and TDP1 inh 0%.
For CCN(CC)c1ccc(NC(=O)COc2ccccc2C)cc1S(=O)(=O)Nc1ccccc1OC the results were Giardia kill -13, DT40 TDP1 no CPT 15µM*, ELG1 repair inh 2%, DT40 TDP1 CPT inconclusive, TDP1 inh -10% and IL1B secr inh 11.
For CCN1C(=O)[C@H]2[C@@H](c3ccc(-c4ccc5c(c4)OCO5)cc3)N3CCC[C@@]3(C(=O)OC)[C@H]2C1=O the results were Giardia kill 6, DT40 TDP1 no CPT 12µM*, ELG1 repair inh inconclusive, DT40 TDP1 CPT inconclusive, TDP1 inh 6% and IL1B secr inh -26.
Cn1cc(CNC(=O)c2ccc3nc(Cc4ccccc4F)oc3c2)cn1 was read as Giardia kill -27, DT40 TDP1 no CPT inconclusive, ELG1 repair inh inconclusive, DT40 TDP1 CPT -21%, TDP1 inh 3% and IL1B secr inh -4.
Screening CC(=O)c1ccc(OCC(=O)NC2CCCN(Cc3ccccc3F)C2)cc1 (stereo not given) returned Giardia kill -10, DT40 TDP1 no CPT inconclusive, ELG1 repair inh 15%, DT40 TDP1 CPT -6% and IL1B secr inh -10.
Screening O=c1c2ccccc2nnn1CSc1nnc(C2COc3ccccc3O2)n1-c1ccccc1 (stereo not given) returned Giardia kill 0, DT40 TDP1 no CPT inconclusive, ELG1 repair inh inconclusive, DT40 TDP1 CPT 21µM*, TDP1 inh 6% and IL1B secr inh 13.
For COc1ccc(CCNC(=O)CCn2c(=O)c3ccccc3n(CC(=O)Nc3ccccc3F)c2=O)cc1OC the results were DT40 TDP1 no CPT -2%, DT40 TDP1 CPT -11% and TDP1 inh 0%.
Screening CN(C)C(=O)COc1ccccc1C(=O)OCC(=O)Nc1ccc(Oc2ccc(Br)cc2)cc1 returned DT40 TDP1 no CPT 11µM* and DT40 TDP1 CPT inconclusive.
`CCN(CC)CCNC(=O)c1cc2c(=O)[nH]c3ccc(C)cc3c2s1` gave DT40 TDP1 no CPT -19%, DT40 TDP1 CPT 6% and TDP1 inh 4%.
Screening Cn1c(SCC(=O)N2CC(=O)Nc3ccccc32)nc2ccccc2c1=O returned Giardia kill -23, DT40 TDP1 no CPT 1%, ELG1 repair inh -22%, DT40 TDP1 CPT -14%, TDP1 inh 5% and IL1B secr inh inconclusive.
Screening Cc1ccc(OCCCn2c(CO)nc3ccccc32)cc1 returned Giardia kill -17, DT40 TDP1 no CPT inconclusive, ELG1 repair inh inconclusive, DT40 TDP1 CPT inconclusive, TDP1 inh 7% and IL1B secr inh -6.
For CC(C)C(=O)Nc1nc2cc3c(cc2s1)OCO3 the results were Giardia kill 12, DT40 TDP1 no CPT 4.6µM*, ELG1 repair inh inconclusive, DT40 TDP1 CPT 5.2µM*, TDP1 inh 3% and IL1B secr inh 19.
Cc1cccc(CN2CCc3c([nH]c4ccccc34)C2)c1 was read as Giardia kill 8, DT40 TDP1 no CPT 18µM*, ELG1 repair inh -22%, DT40 TDP1 CPT 21µM* and IL1B secr inh inconclusive.
Screening COc1ccccc1/C=C(/NC(=O)c1ccc(Cl)cc1Cl)C(=O)O returned Giardia kill -10, DT40 TDP1 no CPT 17%, ELG1 repair inh -4%, DT40 TDP1 CPT -29%, TDP1 inh 3% and IL1B secr inh 26.
`Cc1ccc(CNC(=O)c2cccc(Nc3nc4ccccc4n4nnnc34)c2)cc1` gave DT40 TDP1 no CPT 10µM*, DT40 TDP1 CPT 21µM* and TDP1 inh 5%.
`COc1ccc(-c2cc(C(F)(F)F)n3nc(C(=O)Nc4c(C)n(C)n(-c5ccccc5)c4=O)c(Cl)c3n2)cc1` gave Giardia kill 6, DT40 TDP1 no CPT inconclusive, ELG1 repair inh -6%, DT40 TDP1 CPT inconclusive, TDP1 inh -3% and IL1B secr inh 14.
